Data on 153 variants can be found in a collection of fitness landscapes (doi:10.1016/j.celrep.2020.107928).

The full ranking holds about 81,000 sequences; the median of “one-hybrid fitness for binding NBS DNA” is about -0.1, and the highest 2% start at about 0.36. Many of the other results were omitted from the sample, so the highest values are more common in it than they were. A value given as a limit tells only on which side of the number the result lay.

To fix the notation:
B1: Caulobacter ParB omega fusion; a variant is named by its letters at X, in order, B8GW30 (parent)
chain: MESVVVGEPGMSEGRRGLGRGLSALLGEVDAAPAQAPGEQLGGSREAPIEILQRNPDQPRRTFREEDLEDLSNSIREKGVLQPILVRPSPDTAGEYQIVAGERAWRAAQRAGLKTVPIMVRELDDLAVLEIGIIENVQRADLNVLEEALSYKVLMEKFERTQENIAQTIGKSXSHVANXMRLLXLPDEVQSYLVSGELTAXHARAIAAAADPVALAKQIIEGGLSVRETEALARKAPNLSAGKSKGGRPPRVKDTDTQALESDLSSVLGLDVSIDHRGSTGTLTITYATLEQLDDLCNRLTRGI

In this experiment the parent is B1. Kind of experiment: one-hybrid fitness for binding NBS DNA (the Noc-binding site; scaled: cognate 1, non-cognate 0); higher = stronger binding. To be noted: with NBS DNA site. In outline:
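On M9-minus-histidine containing 0.1 mM IPTG and 5 mM 3-AT, E. coli USO cells with a HIS3 reporter, site 19 bp from the promoter, grew 48 hours at 37°C to select Caulobacter ParB libraries randomised at four specificity codons. Plasmids from before and after were Illumina-sequenced, with three replicate libraries pooled and variants under 10 reads left out. Fitness is the log change in variant-to-wild-type read ratio, rescaled against cognate and non-cognate.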
As to QQIR, the “one-hybrid fitness for binding NBS DNA” value amounted to 0.435.

Regarding QQPN, the “one-hybrid fitness for binding NBS DNA” value was at most 0.2.

With QQPR, the “one-hybrid fitness for binding NBS DNA” value was 0.365.

As to QQPP, the “one-hybrid fitness for binding NBS DNA” value was at most 0.2. For QQIC, the “one-hybrid fitness for binding NBS DNA” value is at most 0.2. As to QQIY, the “one-hybrid fitness for binding NBS DNA” value was at most 0.2. On to IMNC, for which the “one-hybrid fitness for binding NBS DNA” value is at most 0.2. Next, QCIE: at most 0.2. As to GPNL, the “one-hybrid fitness for binding NBS DNA” value is at most 0.2.

On to RCPT, for which the “one-hybrid fitness for binding NBS DNA” value was at most 0.2.

Take RRPT: the “one-hybrid fitness for binding NBS DNA” value was determined as 0.694. The same measure for RPPT: at most 0.2.

Turning to RRIT, the “one-hybrid fitness for binding NBS DNA” value is 0.788. With RRIP, the “one-hybrid fitness for binding NBS DNA” value is at most 0.2.

Consider RCIT, for which the “one-hybrid fitness for binding NBS DNA” value is 0.289. As to QIKI, the “one-hybrid fitness for binding NBS DNA” value is at most 0.2. For GQNR, the “one-hybrid fitness for binding NBS DNA” value is at most 0.2.

For PQLG, the “one-hybrid fitness for binding NBS DNA” value is at most 0.2. For QMQD, the “one-hybrid fitness for binding NBS DNA” value is at most 0.2. Regarding NMRR, the “one-hybrid fitness for binding NBS DNA” value was at most 0.2. As for QMQR, the “one-hybrid fitness for binding NBS DNA” value amounted to 0.55. For QMHR, the “one-hybrid fitness for binding NBS DNA” value was 0.647.

For QMQN, the “one-hybrid fitness for binding NBS DNA” value was at most 0.2.

For the variant QMER, the “one-hybrid fitness for binding NBS DNA” value was 0.324. The same measure for QMHP: at most 0.2; for DMRR: at most 0.2; for QMRR: 1.02. Regarding QMHN, the “one-hybrid fitness for binding NBS DNA” value is at most 0.2.

Take QMYF: the “one-hybrid fitness for binding NBS DNA” value was at most 0.2. QMYR: the “one-hybrid fitness for binding NBS DNA” value was found to be 0.507. Regarding YCIR, the “one-hybrid fitness for binding NBS DNA” value was at most 0.2. For the variant PWLA, the “one-hybrid fitness for binding NBS DNA” value was at most 0.2. As for PATL, the “one-hybrid fitness for binding NBS DNA” value is at most 0.2. As to QMGC, the “one-hybrid fitness for binding NBS DNA” value is at most 0.2. In the case of QMPR, the “one-hybrid fitness for binding NBS DNA” value was found to be 0.323. Regarding QMIP, the “one-hybrid fitness for binding NBS DNA” value was at most 0.2. The same measure for QMDF: at most 0.2. For QMGK, the “one-hybrid fitness for binding NBS DNA” value is 0.221. With QMIR, the “one-hybrid fitness for binding NBS DNA” value was found to be 0.398. On to QMGR, for which the “one-hybrid fitness for binding NBS DNA” value came to 0.591. With QMDR, the “one-hybrid fitness for binding NBS DNA” value was found to be 0.403. For QMDD, the “one-hybrid fitness for binding NBS DNA” value is at most 0.2. Next, QMNN: at most 0.2. Take QMNH: the “one-hybrid fitness for binding NBS DNA” value was determined as 0.284.

As to QMNR, the “one-hybrid fitness for binding NBS DNA” value turned out to be 0.637.

Consider KASM, for which the “one-hybrid fitness for binding NBS DNA” value was at most 0.2. Take RNWE: the “one-hybrid fitness for binding NBS DNA” value was at most 0.2. Turning to WRSG, the “one-hybrid fitness for binding NBS DNA” value was at most 0.2.

As for HNPS, the “one-hybrid fitness for binding NBS DNA” value was at most 0.2. Take AKVR: the “one-hybrid fitness for binding NBS DNA” value is at most 0.2. The same measure for ERAT: at most 0.2; for FHRT: at most 0.2.

For the variant HTGY, the “one-hybrid fitness for binding NBS DNA” value was at most 0.2. On to KAEC, for which the “one-hybrid fitness for binding NBS DNA” value was at most 0.2. With QAVP, the “one-hybrid fitness for binding NBS DNA” value is at most 0.2. CWTT: the “one-hybrid fitness for binding NBS DNA” value is at most 0.2. On to THIP, for which the “one-hybrid fitness for binding NBS DNA” value was at most 0.2. For the variant NAAC, the “one-hybrid fitness for binding NBS DNA” value is at most 0.2. Take FHTW: the “one-hybrid fitness for binding NBS DNA” value is at most 0.2.

For GAEY, the “one-hybrid fitness for binding NBS DNA” value was at most 0.2. The same measure for QKSR: 0.65; for QKSD: at most 0.2.

With QISR, the “one-hybrid fitness for binding NBS DNA” value was 0.386. On to QHSD, for which the “one-hybrid fitness for binding NBS DNA” value was at most 0.2. On to QHSR, for which the “one-hybrid fitness for binding NBS DNA” value worked out at 0.51.

With QSSD, the “one-hybrid fitness for binding NBS DNA” value is at most 0.2.

As to QHSN, the “one-hybrid fitness for binding NBS DNA” value was at most 0.2. Consider QSSP, for which the “one-hybrid fitness for binding NBS DNA” value is at most 0.2. With QKSN, the “one-hybrid fitness for binding NBS DNA” value is at most 0.2. Turning to QISS, the “one-hybrid fitness for binding NBS DNA” value was 0.228.

QISP: the “one-hybrid fitness for binding NBS DNA” value is at most 0.2. Turning to QSSR, the “one-hybrid fitness for binding NBS DNA” value amounted to 0.526. RKLW: the “one-hybrid fitness for binding NBS DNA” value was at most 0.2. The same measure for VHYS: at most 0.2; for PGDT: at most 0.2; for KQTL: at most 0.2. Turning to HGQT, the “one-hybrid fitness for binding NBS DNA” value was at most 0.2. Consider APTM, for which the “one-hybrid fitness for binding NBS DNA” value was at most 0.2. Next, HNIL: at most 0.2. For the variant QASP, the “one-hybrid fitness for binding NBS DNA” value was at most 0.2. Take QASH: the “one-hybrid fitness for binding NBS DNA” value is at most 0.2. Take QGSR: the “one-hybrid fitness for binding NBS DNA” value is at most 0.2. On to QPSR, for which the “one-hybrid fitness for binding NBS DNA” value is 0.44. For the variant QPSH, the “one-hybrid fitness for binding NBS DNA” value was at most 0.2.

As for QPSP, the “one-hybrid fitness for binding NBS DNA” value was at most 0.2. Regarding QTSH, the “one-hybrid fitness for binding NBS DNA” value stood at 0.321. The same measure for QWSR: 0.229. As for QTSR, the “one-hybrid fitness for binding NBS DNA” value was determined as 0.786. For QCSR, the “one-hybrid fitness for binding NBS DNA” value is 0.614. Next, QASR: 0.482; QTSD: at most 0.2. Next, RVGY: at most 0.2. Next, YYRE: at most 0.2; EWTK: at most 0.2. Turning to SFAV, the “one-hybrid fitness for binding NBS DNA” value was at most 0.2. For RSFI, the “one-hybrid fitness for binding NBS DNA” value is at most 0.2. Take ETCC: the “one-hybrid fitness for binding NBS DNA” value is at most 0.2.

With HGGG, the “one-hybrid fitness for binding NBS DNA” value is at most 0.2. In the case of QTAK, the “one-hybrid fitness for binding NBS DNA” value is at most 0.2.

QMSR: the “one-hybrid fitness for binding NBS DNA” value amounted to 0.557. For QMSN, the “one-hybrid fitness for binding NBS DNA” value was at most 0.2. Next, QMSD: at most 0.2; KFFY: at most 0.2; TGSL: at most 0.2.

In the case of HQMR, the “one-hybrid fitness for binding NBS DNA” value is at most 0.2. On to YVSG, for which the “one-hybrid fitness for binding NBS DNA” value was at most 0.2. On to IRIE, for which the “one-hybrid fitness for binding NBS DNA” value was at most 0.2.

For RCTT, the “one-hybrid fitness for binding NBS DNA” value came to 0.518. For RHTH, the “one-hybrid fitness for binding NBS DNA” value was at most 0.2. With RTTD, the “one-hybrid fitness for binding NBS DNA” value is at most 0.2. Take RRTT: the “one-hybrid fitness for binding NBS DNA” value was 0.716. On to RPTT, for which the “one-hybrid fitness for binding NBS DNA” value was at most 0.2. In the case of RTTT, the “one-hybrid fitness for binding NBS DNA” value worked out at 0.543. For RFTT, the “one-hybrid fitness for binding NBS DNA” value stood at 0.269. With RRTQ, the “one-hybrid fitness for binding NBS DNA” value is 0.243. Turning to RRTG, the “one-hybrid fitness for binding NBS DNA” value turned out to be 0.331. RHTT: the “one-hybrid fitness for binding NBS DNA” value amounted to 0.427. On to RHTD, for which the “one-hybrid fitness for binding NBS DNA” value was at most 0.2.

With RTTN, the “one-hybrid fitness for binding NBS DNA” value was at most 0.2. Consider QQII, for which the “one-hybrid fitness for binding NBS DNA” value is at most 0.2. Consider KSMI, for which the “one-hybrid fitness for binding NBS DNA” value is at most 0.2. As for KVWM, the “one-hybrid fitness for binding NBS DNA” value was at most 0.2. Take KATR: the “one-hybrid fitness for binding NBS DNA” value was at most 0.2.

For the variant ALTC, the “one-hybrid fitness for binding NBS DNA” value was at most 0.2.

Take AHCL: the “one-hybrid fitness for binding NBS DNA” value was at most 0.2. Next, HGAA: at most 0.2; HRGN: at most 0.2. Take REMS: the “one-hybrid fitness for binding NBS DNA” value is at most 0.2. As to CAHR, the “one-hybrid fitness for binding NBS DNA” value was at most 0.2.

In the case of LWHP, the “one-hybrid fitness for binding NBS DNA” value is at most 0.2.

Consider QELW, for which the “one-hybrid fitness for binding NBS DNA” value was at most 0.2. For YGQC, the “one-hybrid fitness for binding NBS DNA” value is at most 0.2. On to WRES, for which the “one-hybrid fitness for binding NBS DNA” value is at most 0.2.

Regarding YVSL, the “one-hybrid fitness for binding NBS DNA” value is at most 0.2. Regarding HMQS, the “one-hybrid fitness for binding NBS DNA” value is at most 0.2. As for LYTW, the “one-hybrid fitness for binding NBS DNA” value was at most 0.2. The same measure for RETT: at most 0.2; for RMTL: at most 0.2.

As for RLTT, the “one-hybrid fitness for binding NBS DNA” value came to 0.454. Consider RMTT, for which the “one-hybrid fitness for binding NBS DNA” value turned out to be 0.434. Turning to RKTC, the “one-hybrid fitness for binding NBS DNA” value amounted to 0.275. For RKTT, the “one-hybrid fitness for binding NBS DNA” value amounted to 0.666.

For RLTD, the “one-hybrid fitness for binding NBS DNA” value is at most 0.2. For the variant RGTT, the “one-hybrid fitness for binding NBS DNA” value was at most 0.2. In the case of RLTN, the “one-hybrid fitness for binding NBS DNA” value is at most 0.2. Consider RMTK, for which the “one-hybrid fitness for binding NBS DNA” value is at most 0.2. Next, RKTP: at most 0.2; RSTT: 0.426; DHNC: at most 0.2.

Regarding YATH, the “one-hybrid fitness for binding NBS DNA” value is at most 0.2. The same measure for QISK: at most 0.2. As to CLVT, the “one-hybrid fitness for binding NBS DNA” value was at most 0.2. DRWC: the “one-hybrid fitness for binding NBS DNA” value is at most 0.2.
